Experimental findings from PubChem BioAssay are described below.

The test can be described thus: probe aCHRDL2 binding to arrayed compounds – biochemical, biotinylated probe, 635/667 nm fluorescence, primary screen (AID 1100). To be noted: small-molecule microarray, higher = more signal.
`COCCOC(=O)N1C(=O)[C@@]2(c3cc(C#CCCO)ccc31)[C@H](C(=O)N1CCCCCCC1)[C@H]1C(=O)O[C@H](c3ccccc3)[C@H](c3ccccc3)N1[C@@H]2c1ccc(OCCO)cc1` had a composite z-score of 1.49.

With `C=CC[C@@]12N=C(c3ccc(OCCCO)cc3)O[C@@H]1c1ccccc1N(C)C2=O`, the composite z-score stood at 0.899.

Regarding `O=C1C2C=CC(C(O)Cc3ccccc3)N(n3cnnc3)C2C(=O)N1Cc1ccccc1` (stereo unspecified), the composite z-score was 0.868.

Turning to `CCN(CC)c1ccc(N2CC=CC34O[C@@H]5C=CCCOC(=O)C5[C@H]3C(=O)N(CCCCCCO)[C@@H]4C2=O)cc1` (stereo partly specified), the composite z-score was determined as 0.414.

In turn, `O=C1c2ccccc2[C@](Cc2ccccc2I)(C(=O)NCCN2CCOCC2)[C@H](c2ccc(CO)cc2)N1C1CCCCC1` yielded a composite z-score of 0.77.

The compound `[N-]=[N+]=Nc1ccccc1[C@@H]1OC(c2ccc(OCCCO)cc2)=N[C@]1(CCS(=O)(=O)c1ccccc1)C(N)=O` displayed a composite z-score of 1.25.

For `CN(C)C(=O)[C@@]1(CCS(=O)(=O)c2ccccc2)COC(c2ccc(OCCCO)cc2)=N1`, the composite z-score was found to be 0.977.

Compound `CC(C)C[C@@H]1NC(=O)[C@@H]2C[C@H](C(=O)O)[C@H](c3cccc(OCCO)c3)N2C1=O` yielded a composite z-score of 0.598.

On to `CCOC(=O)C[C@H]1[C@H](OC(=O)c2ccc(-c3ccccc3)cc2)[C@@H](NC(=O)Cc2ccc(OC)cc2)c2cc(OCCCO)ccc2N1C(=O)c1ccccc1`, for which the composite z-score was 0.294.

As to `C=C(CCCC)/C(=C/C[C@H](OC(C)=O)c1ccccc1OCCO)c1cc(C(=O)OC)ccc1OC`, the composite z-score is -0.285.

Turning to `C=CCC(OC(C)=O)[C@@H]1[C@@H](N(Cc2ccc(-c3ccccc3)cc2)C(=O)c2cccc3ccccc23)c2cc(OCCCO)ccc2N1C(=O)c1ccc(-c2ccccc2)cc1` (stereo partly specified), the composite z-score was 0.672.
